Screening results: PubChem, several laboratories
A selection: hits, their analogues and other compounds. The true share with any hit is near 0.96%.
sEH activator = activators of human soluble epoxide hydrolase; P34913; purified human sEH enzymatic activity, activator screen; activation, % at 2 µM; 0.04% of 91,000 active; AID 717; in the data active = activation above about 37%
Target sequence (P34913 whole entry, looked up): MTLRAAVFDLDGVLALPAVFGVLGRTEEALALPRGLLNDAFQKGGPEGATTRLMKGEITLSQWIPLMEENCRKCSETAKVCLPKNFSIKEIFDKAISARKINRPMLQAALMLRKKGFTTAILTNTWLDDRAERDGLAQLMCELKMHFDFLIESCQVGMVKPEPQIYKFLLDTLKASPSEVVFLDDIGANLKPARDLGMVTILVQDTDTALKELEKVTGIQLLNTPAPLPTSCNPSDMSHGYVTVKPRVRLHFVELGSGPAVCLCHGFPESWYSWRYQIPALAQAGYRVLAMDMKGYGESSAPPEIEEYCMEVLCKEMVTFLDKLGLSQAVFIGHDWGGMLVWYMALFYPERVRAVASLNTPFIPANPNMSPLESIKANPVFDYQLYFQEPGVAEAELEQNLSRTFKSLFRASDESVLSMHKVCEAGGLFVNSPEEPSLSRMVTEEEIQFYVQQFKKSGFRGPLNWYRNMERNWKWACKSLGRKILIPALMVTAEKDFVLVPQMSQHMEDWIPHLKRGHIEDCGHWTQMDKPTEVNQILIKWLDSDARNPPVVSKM
cytoskel mod = modifiers of cytoskeleton assembly; HUVEC TNFa F-actin phalloidin imaging, high content; AID 836; 0.18% of 91,000 active; inhibition, % at 2 µM;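 active = inhibition above the batch mean plus 3 SD and confirmed as a hit by visual image inspection, cut at about 30% in these data, passing the limit was not always enough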
SDO1 yeast rescue = restores growth of sdo1-depleted yeast; AID 817; z-score at 10 µM; S. cerevisiae sdo1-depleted JHY4D growth rescue, OD600 30 h; hits give high values; pdr5 snq2 efflux-pump mutant strain; 0.21% of 140,000 active;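 active = z-score above 3 at both the 24 hr and the 30 hr optical density reads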;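 also: z-score against mean and SD of all compound wells on the same plate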
Phagocyt inh = inhibitors of macrophage phagocytosis; J774A.1 macrophage IgG-bead phagocytosis, imaging; inhibition, % at 5 µM; 0.07% of 110,000 active; AID 1029;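 active = inhibition above the mean of the plate negative controls plus 5 SD, cut at about 13% in these data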;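 also: phagocytic index as fraction of beads internalized from green versus red external bead signal; plate controls were DMSO negative control for no effect and cytochalasin-D positive control for full effect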
E-sel TNF inh = blocks E-selectin expression induced by TNF alpha; HUVEC TNFa-induced E-selectin immunofluorescence, high content; inhibition, % at 2 µM; 0.71% of 120,000 active;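 active = inhibition above the batch mean plus 3 SD, and confirmed as a hit on visual image review, cut at about 43% in these data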;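 also: 0% = TNF-stimulated DMSO wells and 100% = unstimulated control wells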
sEH inhibitor = inhibitors of human soluble epoxide hydrolase; P34913; recombinant human sEH enzymatic activity assay; inhibition, % at 2 µM; 0.34% of 91,000 active; in the data active = inhibition above about 80%
Starred values were filed as active, the others as inactive; x = no result shown; + = active, no number; [ ] = dose if it differs, or a comment.

SMILES | sEH activator | cytoskel mod | SDO1 yeast rescue | Phagocyt inh | E-sel TNF inh | sEH inhibitor
Cc1noc(/C=C/N(C)C)c1S(=O)(=O)N1CCCC(C(=O)NCCC2=CCCCC2)C1 (stereo unspecified) | -88 | -3 | x | x | x | 88*
Cc1cc(NC(=O)C(=O)NCCN2CCN(C(=O)c3cccs3)CC2)ccc1Br | -8 | 34* | 0.65 | x | 0 | 6
COc1ccc(-n2nnnc2-c2cnc(N3CCCC3)nc2C(F)(F)F)cc1 | 11 | 6 | -0.67 | x | 100* | -11
Cc1ccc(-c2cc(C(=O)N/N=C/c3ccco3)n[nH]2)s1 | x | x | 2.2 | x | 5 | x
O=C(N/N=C1/CCS(=O)(=O)c2ccc(F)cc21)c1ccccn1 | x | x | x | x | 81* | x
C=CCn1c(CCNC(=O)c2ccc(Cl)c(Cl)c2)nnc1SCCOc1ccc(OC)cc1 | 0 | -4 | -1.3 | x | -4 | 4
COc1ccc(C(=O)N/C(=C\c2ccc3c(c2)OCO3)C(=O)NCCc2nc3ccccc3[nH]2)cc1 | x | x | 1.6 | x | -4 | x
CNC(=S)N=Nc1c(O)[nH]c2ccc(C(C)C)cc12 | x | x | -0.8 | -4 | 68* | x
O=C(CNC(=O)c1ccco1)OCC(=O)c1ccc2ccccc2c1 | 12 | 20 | -0.29 | -2 | 11 | -8
O=C(CSCc1ccc(Cl)cc1)N/N=C/c1ccc(Cl)cc1Cl | -80 | -10 | -1 | 0 | -90 | 80*
Cc1cc(C)cc(NC(=S)NC2CC3CCCC(C2)N3C2CC2)c1 (stereo unspecified) | x | x | x | x | 100* | x
O=C(OCC1CC(c2ccccn2)=NO1)c1ccc(Br)cc1 (stereo unspecified) | x | x | -0.97 | 0 | 96* | x
Cc1ccc(NC(=O)c2c(C)nn(-c3ccccc3)c2Cl)cc1 | x | x | -0.51 | -6 | 56 | x
O=C(N1CCN(c2cccc(Cl)c2)CC1)C1(c2cccs2)CCOCC1 | x | x | -1.1 | x | x | x
CCOC(=O)c1ccc(Nc2cc(C)nc(N3CCOCC3)n2)cc1 | 11 | -17 | -0.66 | x | 67* | -12
COC(=O)C(NC(=O)c1ccccc1)c1ccccc1 (stereo unspecified) | -11 | -8 | 1.3 | 1 | 60* | 12
O=C(Cn1cncn1)NCc1cccc2ccccc12 | 9 | x | 2 | x | 64* | -12
CCOCCCNS(=O)(=O)c1ccc(NC(=O)N2c3ccccc3Sc3ccccc32)cc1 | 7 | -6 | 0.45 | x | -10 | -4
Cc1nc([N+](=O)[O-])c(Br)n1CC(=O)c1ccc2ccccc2c1 | -5 | 5 | -1.2 | + | 21 | 2
COCCNC(=O)C(c1cccs1)N(Cc1cccs1)C(=O)Cn1nnc2ccccc21 (stereo unspecified) | 3 | 32* | 0.75 | x | 9 | -4
Cc1nc(NC(=O)c2cc3c(C)nn(-c4ccccc4)c3s2)sc1C(=O)Nc1ccccc1 | 2 | -15 | -0.46 | 0 | 14 | -3
CCOC(=O)c1c(NC(=O)CSc2nnc(C)c(=O)[nH]2)sc(C)c1C | x | x | x | x | 65* | x
CCCC(=O)Nc1ccc(Br)c(Cl)c1 | -11 | 4 | 0.61 | x | 27 | 13
C=CCN(CC=C)S(=O)(=O)c1ccc(NC(=S)NC(=O)/C=C/c2cccc3ccccc23)cc1 | 9 | -12 | -0.63 | 1 | 68* | -7
COC(=O)CCC(=O)Nc1nc(-c2ccccc2)cs1 | 7 | -10 | x | x | 62* | -8
SMILES | sEH activator | cytoskel mod | SDO1 yeast rescue | Phagocyt inh | E-sel TNF inh | sEH inhibitor
Cc1ccc(S(=O)(=O)/N=C(\Nc2cc(C)on2)c2ccc(Cl)cc2)cc1 | x | x | -0.4 | 4 | -21 | x
COc1cccc(CN(CC2CCCO2)S(=O)(=O)c2ccc(S(=O)(=O)N(C)C)cc2)c1 (stereo unspecified) | -6 | 17 | 0.04 | 1 | -5 | 5
CC1(c2ccccc2)NC(=O)N(N)C1=O (stereo unspecified) | x | x | x | x | -7 | x
CCOC(=O)C1(N(CC)CC)Sc2cc(C)ccc2NC1=O (stereo unspecified) | -13 | 3 | -0.25 | x | -11 | 13
COc1cccc(-n2nc(C(N)=O)c(O)cc2=O)c1 | x | x | x | x | -18 | x
COc1ccccc1OCc1ccc(C(=O)NCc2cccnc2)o1 | 6 | 21 | 1.3 | -2 | 1 | -8
O=C(/C=C/c1cccc([N+](=O)[O-])c1)n1cnc2ccccc21 | x | x | x | x | 99* | x
NS(=O)(=O)c1ccc(CNC(=O)/C=C/c2c(F)cccc2Cl)cc1 | x | x | x | x | -20 | x
C=C(C)CNC(=S)NNC(=O)c1ccc(Br)cc1 | x | x | 0.21 | x | x | x
COc1ccc(N/C=C/C(=O)c2ccc(C)cc2)c([N+](=O)[O-])c1 | -4 | 19 | x | x | 65* | 5
CCN(CC)C(=O)Cn1cc(C(=O)C(=O)NCCCn2ccnc2)c2ccccc21 | x | x | x | x | 16 | x
O=C(O)/C=C/c1ccc2ccccc2n1 | -5 | -5 | 0.87 | x | 85* | 10
CCCCCOc1ccccc1C(=O)NCCC(=O)O | 1 | -7 | 0.14 | x | -12 | 0
Cc1onc(-c2ccccc2)c1C(=O)Nc1nc2c(s1)CCCC2 | 5 | 21 | -1.4 | -2 | 15 | -1
CCCCn1cnc2c1c(=O)[nH]c(=O)n2CCCC | 2 | 35* | 0.05 | 1 | -5 | 1
Cn1cc(Br)c(C(=O)N2CCN(c3cccc(Cl)c3)CC2)n1 | 12 | 7 | 0.57 | x | -10 | -12
Cc1cc(C)c(S(=O)(=O)n2ccc(-c3ccc(OCCN(C)c4ccccn4)cc3)n2)c(C)c1 | -4 | -6 | 0.95 | x | 10 | 5
C/C(=N\NC(=O)c1cccc(C)c1)c1ccc(N2CCOCC2)cc1 | -6 | -13 | 0.65 | -2 | 100* | 8
Oc1ccc(N2CCN(c3ncnc4sc(-c5ccccc5)cc34)CC2)cc1 | x | x | x | x | 100* | x
CCc1ccc(NC(=O)CSc2nnc(SCC(=O)Nc3ccc(CC)cc3)n2N)cc1 | -4 | 12 | -1.7 | 2 | 7 | 2
Cc1[nH]nc2nc3c(c(OC(=O)c4ccccc4)c12)c(=O)n(C)c(=O)n3C | -7 | -6 | -0.7 | 0 | 16 | 10
Cc1cccc(NC(=O)Cn2c(C)c(C#N)c3ccccc32)c1C | -3 | 0 | -0.63 | -1 | 26 | 0
COc1ccc(/C(C)=N/OCC(=O)N2CC3(C)CC2CC(C)(C)C3)cc1 (stereo unspecified) | x | x | -0.37 | x | 94* | x
COc1cccc(-n2nc(C#N)c(Cl)cc2=O)c1 | x | x | x | x | 98* | x
COc1ccc(NC(=O)CN2CCCCC2)cc1 | 9 | -11 | 0.66 | x | 4 | -6
COc1ccc(/C=N/NC(=O)c2ccc(COc3ccccc3Cl)o2)cc1 | -84 | -1 | -2 | -1 | -24 | 84*
COc1ccc(OC)c(Nc2nc(N)nc(-c3cc4ccccc4o3)n2)c1 | -2 | 10 | -1.5 | 36* | -21 | 3
CC(=O)N[C@@H](Cc1c[nH]c2ccccc12)C(=O)OCC(=O)Nc1ccc(S(=O)(=O)N(C)C)cc1 | x | x | x | x | 75* | x
CCOC(=O)C(Cc1c[nH]c2ccccc12)NC(=O)c1ccco1 (stereo unspecified) | 7 | -14 | 0.51 | 90*[artifact] | -12 | -7
Cn1c(CN2CCCC2)nc2cc(NC(=O)c3cccs3)ccc21 | x | x | 1.9 | 2 | -3 | x
